This is an account of results in PubChem BioAssay (Tox21).

The structures appear in SMILES notation. Results filed as inconclusive are left out. The source made the active and inactive calls. Calls come from the whole dose curve; as a rule, active = well fitted cell-killing curve with a large enough effect in the repeat runs; inconclusive = weak or mixed curves, or effect the other way; inactive = flat fitted curve, though single readings scatter.

This assay in a line: qHTS assay to identify small molecule antagonists of the retinoid acid receptor (RAR) signaling pathway - cell viability counter screen (AID 1159551). Note: nearly all actives have a fitted effect of over 35% in size. The note with it: C3RL4 cells viability, ATP luminescence (CellTiter-Glo), 6 h; series mostly up to 92.4 µM. The source says:
U.S. Tox21 Program National Center for Advancing Translational Sciences [NCATS] NIH Chemical Genomics Center [NCGC] U.S. Environmental Protection Agency [EPA] National Institutes of Environmental Health Sciences [NIEHS] National Toxicology Program [NTP] U.S. Food and Drug Administration [FDA] Tox21 Assay Overview: All-trans Retinoic acid (atRA) is the potent natural metabolite of retinol and plays an important role in normal embryonic development and maintenance of cellular phenotype in adult animals. atRA is the activating ligand for the retinoic acid receptors (RARs) which form heterodimers with retinoid X receptors (RXRs) on the retinoic acid response element (RARE). Through activation of the RAR/RXRs nuclear receptors, atRA regulates the transcription of a large number of protein-coding genes and regulatory RNAs. Intracellular levels of atRA are controlled by the retinol signaling pathway (RSP) that regulates the biosynthesis and catabolism of atRA to maintain physiological levels. Chemicals that interfere with the RSP can cause abnormal intracellular levels of atRA and therefore are potential developmental toxicants. To assess compounds for the potential adverse effect on embryonic development through interfering with retinol signaling, a cell-based RARE luciferase reporter gene assay was used. C3RL4 cell line (OARSA/CFSAN/FDA, Laurel, MD) was used to screen Tox21 10K compound library for identifying inhibitors of the RSP. Also cytotoxicity was assessed by determining the viability of cells based on the quantitation of ATP.
Tox21 Assay Protocol Summary: C3RL4 cells were seeded at 1,000/well in 4 uL of assay medium into white solid 1,536-well tissue culture plates (Greiner Bio-One North America Inc. Monroe, NC) using a Multidrop Combi (Thermo Scientific, Waltham, MA) dispenser. After incubation at 37 C and 5% CO2 for an overnight, 23 nL of compounds dissolved in DMSO, positive control or DMSO only were transferred by a Pintool station (Kalypsys, San Diego, CA). One ul of 1 uM (final concentration) of Retinol was added right after the compound addition by using a Flying Reagent Dispenser (FRD) (Aurora Discovery, San Diego, CA). After 6 hr incubation at 37 C and 5% CO2, 5 uL of CellTiter-Glo reagent (Promega Corporation, Madison, WI) was added to each assay plate using an FRD. Luminescence was quantified on a ViewLux plate reader (PerkinElmer, Waltham, MA) after 30 min incubation at room temperature.
As to `CCCCC(CC)COC(=O)C(C#N)=C(c1ccccc1)c1ccccc1` (stereo not given), the outcome was inactive. The same measure for `O=C(O)CCCCCCCCCCC(=O)O`: “inactive”. Consider `CCCCC(CC)COC(=O)CCCCC(=O)OCC(CC)CCCC` (stereo not given), for which the call was inactive. With `c1c[nH]cn1` the entry was “inactive”; with `CCCCCC1=CCCC1=O`, “inactive”. In the case of `CCN(CC)c1ccc(C(=O)c2ccccc2C(=O)O)c(O)c1`, the result was inactive.

Turning to `CCCCCCCCCCCCCCO`, the molecule was classed as inactive.

For the molecule `COc1ccc2cc([C@H](C)C(=O)O)ccc2c1`, the outcome was inactive. The same measure for `O=C(CC(C(=O)OC1CCCCC1)S(=O)(=O)O)OC1CCCCC1` (stereo not given): “inactive”.

`CCCCCCCCCCCCOCCO`: the result was inactive. In the case of `CC(=O)CC(=O)Nc1ccccc1`, the call was inactive. The same measure for `FC(F)(F)c1ccc(Cl)c(Cl)c1`: “inactive”. Consider `Cc1ccc(N(C)C)cc1`, for which the outcome was inactive.

`C=CCNC(N)=S`: the outcome was inactive. Turning to `O=C(O)c1cc(=O)c2c(OCC(O)COc3cccc4oc(C(=O)O)cc(=O)c34)cccc2o1`, the call was inactive.

Consider `CCCCCC/C(C=O)=C\c1ccccc1`, for which the result was inactive. For `CC(=O)c1ccccc1`, the outcome was inactive.

For `CN(C)CCC(c1ccccc1)c1ccccn1` (stereo not given), the molecule was called inactive. The same measure for `CC(C)CC(=O)CC(C)C`: “inactive”; for `CC1CCC(C(C)C)C(O)C1` (stereo not given): “inactive”; for `O=c1[nH]c(=O)n([C@H]2CCCO2)cc1F`: “inactive”. With `COS(C)(=O)=O` the entry was “inactive”; with `O=C(OCCOCCOC(=O)c1ccccc1)c1ccccc1`, “inactive”.

As for `O=C(O)[C@H](O)[C@@H](O)[C@H](O)[C@H](O)CO`, the molecule was classed as inactive.

As to `COc1ccc(Nc2ccccc2)c(C)c1`, the result was inactive. `O=C(O)c1cc(C(=O)O)cc(S(=O)(=O)O)c1`: the call was inactive. With `O=C(Oc1ccccc1)c1ccccc1` the entry was “inactive”. With `COc1cc(Cc2cnc(N)nc2N)cc(OC)c1OC` the entry was “inactive”. As for `CCc1ccc(CCOc2ccc(CC3SC(=O)NC3=O)cc2)nc1` (stereo not given), the outcome was inactive. The same measure for `ON=C1CCCCC1`: “inactive”. The same measure for `CC1=CCC2CC1C2(C)C` (stereo not given): “inactive”; for `OCCOCCN1CCN(C2=Nc3ccccc3Sc3ccccc32)CC1`: “inactive”.

With `Nc1ccccc1[N+](=O)[O-]`, the call was inactive. With `O=S1(=O)CC=CC1`, the molecule was classed as inactive. The same measure for `OC[C@H]1O[C@@](CO)(O[C@H]2O[C@H](CO)[C@@H](O)[C@H](O)[C@H]2O)[C@@H](O)[C@@H]1O`: “inactive”; for `OCC(CO)(CBr)CBr`: “inactive”; for `Nc1cc([N+](=O)[O-])ccc1O`: “inactive”. Regarding `C[C@H]1C[C@@H]2[C@H]([C@@H](O)C[C@@]3(C)[C@H]2CC[C@]3(O)C(=O)CO)[C@@]2(C)C=CC(=O)C=C12`, the outcome was inactive. As to `Cc1cnc(C(=O)NCCc2ccc(S(=O)(=O)NC(=O)NC3CCCCC3)cc2)cn1`, the call was inactive.

On to `CCCCCCCCC/C=C/CC1CC(=O)OC1=O` (stereo not given), for which the molecule was called inactive.
